UGM FP inh – blocks M. tuberculosis UGM enzyme | P9WIQ1 | purified UGM, fluorescence polarization probe displacement | inhibition, % at 10 µM | hit rate 0.06% among 320,000 | AID 504406; in the data active means inhibition above about 10%, passing the limit was not always enough; inconclusive means no clear call, values can overlap the other calls
Target sequence (P9WIQ1 whole entry, looked up): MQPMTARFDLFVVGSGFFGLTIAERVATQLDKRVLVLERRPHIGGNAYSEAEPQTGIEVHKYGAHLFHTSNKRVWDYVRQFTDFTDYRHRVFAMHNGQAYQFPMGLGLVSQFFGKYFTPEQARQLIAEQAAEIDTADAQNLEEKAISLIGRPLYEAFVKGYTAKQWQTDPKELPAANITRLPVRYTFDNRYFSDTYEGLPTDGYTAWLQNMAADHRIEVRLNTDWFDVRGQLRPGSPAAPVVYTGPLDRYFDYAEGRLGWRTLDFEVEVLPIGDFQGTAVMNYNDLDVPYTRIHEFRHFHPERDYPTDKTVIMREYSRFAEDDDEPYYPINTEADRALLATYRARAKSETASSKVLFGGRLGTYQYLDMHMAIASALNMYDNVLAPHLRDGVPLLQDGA
FadD28 binding – inhibitors of Mycobacterium tuberculosis FadD28 bisubstrate binding | AID 588549 | hit rate 0.22% among 360,000 | FadD28 bisubstrate probe binding, fluorescence polarization | inhibition, % at 12.5 µM; in the data active means inhibition above about 8.5%, passing the limit was not always enough; inconclusive means no clear call, values can overlap the other calls
Mtb betalactam – beta-lactam sensitization of Mtb H37Rv; M. tuberculosis H37Rv growth with meropenem, percent inhibition; inhibition, % at 25 µM; hit rate 0.27% among 330,000; AID 434955; call rule not given here;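 further: growth measured after seven days incubation then overnight dye step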
Vc quorum ag – induces V. cholerae light production without autoinducers; V. cholerae BH1578 lux reporter, luminescence, 6 h; activation, % at 18.7 µM; hit rate 0.16% among 350,000; in the data active means activation mostly above about 9.7%, no sharp cut-off; inconclusive means no clear call, values can overlap the other calls; inactive means mostly below about 3.7%
MazEF act – MazEF (E. coli) toxin RNase activation. FAM/BHQ RNA-DNA oligo cleavage fluorescence, 5 h. activation, % at 20 µM. hit rate 0.32% among 350,000; in the data active means activation above about 50%
Rv3671c protease – inhibitors of M. tuberculosis serine protease Rv3671c | P9WHR9 | inhibition, % at 5.96 µM | hit rate 0.048% among 320,000;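 further: extracellular domain of Rv3671c used as enzyme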
Rv3671c confirm – Rv3671c protease inhibition, confirmation. shares compounds with Rv3671c protease. inhibition, % at 5.96 µM. hit rate 40% among 140. AID 2761
Large screens that a line does not name were inactive (follow-up assays come after a bar, where shown). Hits are enriched below; roughly 0.74% of the tested compounds scored in any of these assays. Unless noted, no stated cut-off is given here; in the data, active means inhibition above about 38%; inactive means the rest.

Cc1cccc2c(=O)n(C(=O)c3ccccc3)c(N)nc12	none (no result: UGM FP inh, Mtb betalactam, Rv3671c protease)
CCCC(c1nnnn1Cc1ccc(OC)cc1)N1CCN(C(=O)c2ccco2)CC1 (stereo not given)	none
CCOC(=O)NC(=O)/C(C#N)=C\Nc1sccc1C(=O)OC	Rv3671c protease 41 | Rv3671c confirm inactive
CC(=O)c1sc2ccccc2c1OC(=O)c1ccco1	Rv3671c protease 61 | Rv3671c confirm 56
C=CCn1c(=O)/c(=C/c2ccc(C)o2)s/c1=C(/C#N)C(=O)c1ccccc1	none
O=[N+]([O-])c1cc(/C=N/Nc2nc3ccccc3[nH]2)c(O)cc1O	Rv3671c protease 60 (no result: FadD28 binding, Vc quorum ag) | Rv3671c confirm inactive
COC(=O)Nc1ccc(S(=O)(=O)NCCCCCC(=O)O)cc1	none
CC(=O)NCCc1ccc(S(=O)(=O)Nc2ccc3c(c2)OCCO3)cc1	none
Cn1c(O)c(/C=N/NC(=O)c2cc3ccccc3cc2O)c2ccccc21	FadD28 binding inconclusive, Rv3671c protease 47 | Rv3671c confirm inactive
CCc1cc(=O)oc2cc(C)cc(OC(=O)c3ccco3)c12	Rv3671c protease 58 | Rv3671c confirm 78
O=C(NCc1ccc(OC(F)(F)F)cc1)c1cccc2c1C(=O)c1ccc(N3CCC(Cc4ccccc4)CC3)cc1S2(=O)=O	none
COC(=O)C1=CN(C2CC2)C=C(C(=O)OC)C1c1ccc(C(=O)OC)cc1	none
COc1cccc(/C=N/Nc2ccc([N+](=O)[O-])cn2)c1O	Rv3671c protease 81 | Rv3671c confirm inactive
O=C1C=C(/C=C/C2C=CC=CC2)C[C@@H](c2ccc(Cl)cc2)C1 (stereo not given in full)	none
N#CC1(P(=O)(c2ccccc2)c2ccccc2)CCCC1	Rv3671c protease 81 | Rv3671c confirm inactive
C(=N\Nc1nc2ccccc2[nH]1)/c1cccc2cccnc12	Rv3671c protease 38 | Rv3671c confirm inactive
CC(C)(C)c1ccc(C(=O)NCCC(=O)NCc2ccc(F)cc2)cc1	none (no result: UGM FP inh, Mtb betalactam, Rv3671c protease)
CC(C)(C)c1ccc(Oc2coc3cc(OCC(=O)O)ccc3c2=O)cc1	Rv3671c protease 49 | Rv3671c confirm inactive
O=C1c2c(O)cccc2Cc2cccc(O)c21	Rv3671c protease 58 | Rv3671c confirm inactive
COc1ccc(CNC(=O)C2CCN(S(=O)(=O)N3CCCC3)CC2)c(OC)c1	none
CN[C@@H](CO)C(=O)NC[C@H]1O[C@@H](n2cc(C)c(=O)[nH]c2=O)C[C@@H]1O	none (no result: UGM FP inh, Mtb betalactam, Rv3671c protease)
CCOc1ccc(/C(O)=C2/C(=O)C(=O)N(CCOCCO)C2c2ccc(F)cc2)cc1 (stereo not given)	none
CCNc1cc(O)ccc1C	Rv3671c protease 63 | Rv3671c confirm inactive
Cc1cc(N)ccc1-n1c(C)ccc1C	Rv3671c protease 83 | Rv3671c confirm inactive
Cc1cc(OC(=O)c2ccco2)c2c(C)cc(=O)oc2c1	Rv3671c protease 47 | Rv3671c confirm 74
CCCCn1nnnc1NCc1ccc(C)cc1	none (no result: Rv3671c protease)
CN(C)CCNC(=S)Nc1ccc(-c2nc3ccccc3[nH]2)cc1	none
C(=N\Nc1nc2ccccc2[nH]1)/c1c[nH]c2ccccc12	Rv3671c protease 41 | Rv3671c confirm 92
Cc1cc2c(=O)[nH]c(N)nc2[nH]1	none (no result: UGM FP inh, Mtb betalactam, Rv3671c protease)
Cc1[nH]c2ccccc2c1/C=N/Nc1nc2ccccc2[nH]1	Rv3671c protease 59 | Rv3671c confirm 41
CCCn1nnnc1NCc1cccc(OC)c1	none
COc1cc(/C=C2/SC(=Nc3ccc(O)cc3)NC2=O)cc(OC)c1O	none
COc1ccccc1CNC(=O)C1CSC2(C)CCC(=O)N12 (stereo not given)	none
CCCc1cc(=O)oc2cc(C)cc(OCC(=O)NC3CCN(Cc4ccccc4)CC3)c12	Rv3671c protease 125 | Rv3671c confirm inactive
C=C1c2cccc(O)c2C(O)=C2C(=O)[C@]3(O)C(O)=C(C(N)=O)C(=O)[C@@H](N(C)C)[C@@H]3[C@@H](O)[C@H]12	Rv3671c protease 50 | Rv3671c confirm inactive
O=[N+]([O-])c1ccc(NCc2ccccc2)c2nonc12	Rv3671c protease 49 (no result: FadD28 binding, Vc quorum ag, MazEF act) | Rv3671c confirm 43
Nc1ccc(Nc2nc3ccccc3[nH]2)cc1	Rv3671c protease 50 | Rv3671c confirm 46
Cc1cc(OC(=O)c2ccco2)c2c3c(c(=O)oc2c1)CCC3	none
O=C(COc1ccccc1)Nc1ccccc1N1CCCCC1	none
CCOC(=O)c1cc(S(=O)(=O)Nc2ccc(OC)cc2OC)cn1C	none
CC(=O)c1c(OC(=O)c2ccco2)c2ccccc2n1C	Rv3671c protease 74 | Rv3671c confirm 77
